TEAD-YAP inh = TEAD-YAP interaction inhibition; HEK-TIYL cells, TEAD-Gal4/YAP UAS-luciferase luminescence; inhibition, % at 9.12 µM; 640,000 tested, 1.4% active; AID 1259422; in the data active = inhibition above about 32%;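 note: 0% = median of test compound wells and 100% = reference inhibitor wells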
FBW7 act = activators of human E3 ligase FBW7. Q969H0. AlphaScreen FBW7–phospho-cyclin E peptide binding, activator screen. normalized activity (activation), % at 26.1 µM. 650,000 tested, 0.13% active; in the data active = normalized activity above about 1.9%;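 note: purified mutant Fbw7 with reduced substrate affinity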
Target sequence (Q969H0 whole entry, looked up): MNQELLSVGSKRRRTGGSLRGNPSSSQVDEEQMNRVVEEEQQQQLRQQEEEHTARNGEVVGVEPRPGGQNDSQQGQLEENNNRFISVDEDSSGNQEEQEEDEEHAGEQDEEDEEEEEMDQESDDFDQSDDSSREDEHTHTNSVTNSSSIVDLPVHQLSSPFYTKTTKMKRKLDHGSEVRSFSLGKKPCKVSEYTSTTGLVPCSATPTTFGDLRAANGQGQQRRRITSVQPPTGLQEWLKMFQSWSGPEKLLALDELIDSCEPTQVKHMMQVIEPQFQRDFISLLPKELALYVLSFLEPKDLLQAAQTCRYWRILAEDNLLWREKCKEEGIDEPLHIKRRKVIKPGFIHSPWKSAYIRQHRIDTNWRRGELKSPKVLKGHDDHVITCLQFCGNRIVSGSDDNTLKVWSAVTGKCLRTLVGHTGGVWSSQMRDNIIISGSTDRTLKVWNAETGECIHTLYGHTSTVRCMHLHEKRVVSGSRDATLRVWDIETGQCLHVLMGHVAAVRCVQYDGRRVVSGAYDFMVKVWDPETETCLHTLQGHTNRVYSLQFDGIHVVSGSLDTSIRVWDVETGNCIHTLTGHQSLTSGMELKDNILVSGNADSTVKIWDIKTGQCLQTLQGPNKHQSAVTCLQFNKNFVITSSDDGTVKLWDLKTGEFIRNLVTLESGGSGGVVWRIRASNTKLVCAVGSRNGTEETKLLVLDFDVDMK
GPR151 ag = human GPR151 activation. Q8TDV0. PathHunter beta-arrestin GPR151 cells, luminescence. activation, % at 11.2 µM. 650,000 tested, 1% active; in the data active = activation above about 4.9%;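 note: 0% = median of compound wells and 100% = cells with positive control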
MITF primary = inhibitors of human MITF. inhibition, % at 2.6 µM. AlphaScreen MITF homodimerization, bead proximity signal. 650,000 tested, 0.91% active. O75030; in the data active = inhibition above about 50%;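 note: 0% = vehicle wells with protein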
An asterisk follows results filed as active; . = no result given. Compounds with a hit are over-represented: about 3.5% of the library has one in this group of screens.

SMILES | TEAD-YAP inh | FBW7 act | GPR151 ag | MITF primary
Cc1c(CC(=O)N2CCOCC2)c(=O)oc2cc(O)ccc12 | 3 | 0 | 0 | 1
O=C(NC1CCN(Cc2ccccc2)CC1)c1ccc2nc(N3CCN(Cc4ccc5c(c4)OCO5)CC3)sc2c1 | 44* | 0 | 1 | 6
CCOc1cccc(NC(=O)/C(C#N)=C/c2ccccc2)c1 | -13 | 0 | 1 | 0
O=c1c(CN2CCN(Cc3ccc4c(c3)OCO4)CC2)coc2ccccc12 | 57* | 0 | -1 | 42
COC(=O)c1ccc(Nc2nc(NCc3ccco3)c3ccccc3n2)cc1 | 75* | 0 | -6 | -12
CC(=O)c1ccccc1OCc1ccccc1C | 5 | 2.6* | 0 | 7
CC1CCCCN1c1ncnc(N)c1[N+](=O)[O-] (configuration not stated) | 42* | 0 | -1 | -3
Cc1ccc(Cn2cnc3ccccc32)cc1 | 17 | 0 | 1 | 18
O=C(CNC(=O)c1ccccc1)OCc1ccc([N+](=O)[O-])cc1 | -1 | 0 | 2 | -2
Cc1ccc2nc(-c3ccc(O)cc3)oc2c1 | 98* | 0 | -6 | 2
O=C(Nc1ccc2c(c1)OCCO2)c1ccccc1O | 56* | 0 | -6 | 12
Cc1ccc(S(=O)(=O)N2CCCC2CNC(=O)C(=O)NCCO)cc1 (configuration not stated) | 5 | 0 | 2 | 4
COC(=O)c1ccccc1N(Cc1ccccc1)S(=O)(=O)c1ccc(OC)cc1 | 51* | 0 | -1 | -1
O=C(NCc1ccccc1)c1ccc2nc(Nc3ccc(-n4ccnc4)cc3)sc2c1 | 36* | 0 | 3 | 9
O=C(NNS(=O)(=O)c1ccc(F)cc1)c1ccc(F)cc1 | -5 | 0 | -1 | -25
CCCCCCCCCCCCC(=O)N[C@H]1CCOC1=O | . | . | 0 | 19
CCOc1cc(/C=C2\N=C(c3cccc(C)c3)OC2=O)ccc1OC(C)=O | 2 | 0 | 0 | 1
O=C(C1CC1)N1CCc2cc(Br)cc(S(=O)(=O)Nc3cccc(F)c3)c21 | 42* | 0 | 1 | 11
COc1ccc(C2=CC(=O)Nc3ccccc3S2)cc1 | -46 | 1 | -1 | 10
COc1cc(Br)cc(/C=N/NC(=O)c2ccc(C)nc2)c1O | 28 | -1 | 0 | 64*
COc1cccc(NC(=O)CCSc2nnc3ccc4ccccc4n23)c1 | 1 | 0 | 2 | 5
CCCCn1c(-c2ccc(OC)cc2)n[nH]c1=S | 15 | 0 | 0 | 21
COc1ccc(CCNc2nc(-c3ccc(OC)nc3)nc3c2ncn3-c2ccsc2)cc1 | 46* | 0 | 0 | -7
O=C(c1ccc(Cl)cc1)c1conc1C(=O)c1cccs1 | 8 | 0 | -1 | 8
NC(=S)N/N=C/c1cc(Cl)cc(Cl)c1O | 7 | -3 | 0 | 37
SMILES | TEAD-YAP inh | FBW7 act | GPR151 ag | MITF primary
COc1cc2nc(-c3ccc(C(N)=O)cc3)nc(N)c2cc1OC | 0 | 0 | -1 | 1
Cc1ccc2c(N)c(C(=O)c3ccc([N+](=O)[O-])cc3)sc2n1 | -5 | 0 | 0 | 5
CCOc1cc(/C=N/Nc2nc3c(c(=O)n(C)c(=O)n3C)n2Cc2ccccc2)ccc1O | 44* | 0 | -1 | 0
O=C(Nc1cccc(N2CCC(NCc3cccc(-n4cccn4)c3)CC2)c1)C1CC1 | 10 | 0 | -1 | -2
CCN(CC(=O)Nc1ccc(I)cc1)S(=O)(=O)c1ccccc1 | 8 | 1 | 1 | 7
Cc1nc2sccn2c1CN1CCc2ccc(NC(=O)C3CCCO3)cc2C1 (configuration not stated) | 37* | 0 | 1 | 12
CCOc1ccc(NC(=O)CC2S/C(=N\N=C\c3ccccc3OC)NC2=O)cc1 (configuration not stated) | 6 | 0 | -1 | -23
CCC(C)(C)NC(=O)C(OC(=O)c1ccco1)c1ccc(C)cc1 (configuration not stated) | -3 | 1.9* | 0 | 8
O=C(/C=C/c1ccccc1[N+](=O)[O-])N1CCc2ccccc21 | 44* | 0 | -1 | -2
COc1ccc(CCNC(=O)c2sc3ncnc(N4CCN(c5ccccc5OC)CC4)c3c2C)cc1OC | 14 | 0 | -1 | 18
CCc1ccc(-c2nc(CSCC(=O)N3CCN(c4ccccn4)CC3)c(C)o2)cc1 | 35* | -1 | 0 | 3
CN(C)c1ccc(/C=C2\Sc3ccccc3C2=O)cc1 | -11 | 0 | -1 | 21
COc1ccc(C(=O)OCC(=O)N(Cc2ccccc2)C(C)(C)C)cc1[N+](=O)[O-] | 0 | 0 | 1 | -9
O=C(/C=C/Nc1ccc(I)cc1)c1ccco1 | 19 | 0 | -1 | -8
CCCCOc1ccc(-c2nc(C=Nc3ccccc3Cl)c(O)o2)cc1 | -12 | 0 | 1 | -8
O=C1C(=O)N(CCN2CCOCC2)C(c2ccco2)/C1=C(/O)c1ccc(S(=O)(=O)N2CCOCC2)cc1 (configuration not stated) | 5 | 0 | 0 | -5
CCOc1cc(-c2nc3cnccn3c2NC(C)(C)C)ccc1O | 6 | 0 | 1 | 21
C/C(=N\Nc1ccc2ccccc2n1)c1ccccc1 | -16 | 0 | 1 | -17
O=C(CSc1ccsc1[N+](=O)[O-])N1CCN(c2ncccn2)CC1 | -10 | 0 | 0 | -2
O=C(CSc1nc2ccccc2c2nc(-c3ccccc3)nn12)c1ccc(O)c(O)c1 | 44* | 0 | 2 | 24
O=c1cc2ncc(-c3[nH]ncc3[N+](=O)[O-])cn2[nH]1 | 4 | 0 | 0 | 5
CCOC(=O)c1c(N)sc(C(=O)Nc2ccccc2C(F)(F)F)c1C | 14 | 0 | 3 | 6
Cc1ccc(-n2c(-c3ccccc3)c[n+]3c2CCCCC3)cc1 | 59* | 0 | -1 | 13
O=C(CCl)NCCOc1ccc(Cl)cc1Cl | 41* | 0 | -1 | 9
COc1ccc(/C=N/NC(=O)c2cc(O)c(O)c(O)c2)cc1Cn1cc([N+](=O)[O-])cn1 | -4 | 0 | 2 | 73*
SMILES | TEAD-YAP inh | FBW7 act | GPR151 ag | MITF primary
CCC(/C=N/NS(=O)(=O)c1ccccc1)CC | -3 | 1 | 0 | 6
Cc1ccc(-c2cn(-c3ccccc3)c3[n+]2CCCS3)cc1 | 68* | 0 | 0 | 16
Cc1nc(C)n(-c2ccc(Nc3cc4cc(-c5cn[nH]c5)ccc4cn3)cc2)n1 | 85* | 0 | 0 | 11
CCOc1ccc(/C(O)=C2/C(=O)C(=O)N(Cc3cccnc3)C2c2ccc(C(C)(C)C)cc2)c(C)c1 (configuration not stated) | 16 | 0 | -1 | 11
O=C(Cc1c[nH]c2ccccc12)Nc1nnc(C2CC2)s1 | 34* | 0 | -1 | -1
COc1cc(NC(=O)c2ccc3nc(-c4ccc(C(=O)N5CCN(C)CC5)cc4)sc3c2)cc(OC)c1OC | 52* | 0 | 0 | 13
CCOCCC(=O)Nc1ccc2c(c1)OCCO2 | 39* | 0 | -2 | 8

Assay outcomes: PubChem, The Scripps Research Institute Molecular Screening Center
